Design in all cases: scale not given: direction of the effect not stated beside the values
Assay [1] addresses Protein translocase subunit SecA (Escherichia coli (strain K12)) (UniProt P10408). As to the kind of experiment: Assay to Identify E. coli SecA ATPase Inhibitors. It counts as functional. The settings on record: 30 µM.
The target in assay [2] is T1, Ubiquitin-activating enzyme e1, putative (Leishmania donovani (strain BPK282A1)) (UniProt E9BSI1).
T1 sequence (whole entry): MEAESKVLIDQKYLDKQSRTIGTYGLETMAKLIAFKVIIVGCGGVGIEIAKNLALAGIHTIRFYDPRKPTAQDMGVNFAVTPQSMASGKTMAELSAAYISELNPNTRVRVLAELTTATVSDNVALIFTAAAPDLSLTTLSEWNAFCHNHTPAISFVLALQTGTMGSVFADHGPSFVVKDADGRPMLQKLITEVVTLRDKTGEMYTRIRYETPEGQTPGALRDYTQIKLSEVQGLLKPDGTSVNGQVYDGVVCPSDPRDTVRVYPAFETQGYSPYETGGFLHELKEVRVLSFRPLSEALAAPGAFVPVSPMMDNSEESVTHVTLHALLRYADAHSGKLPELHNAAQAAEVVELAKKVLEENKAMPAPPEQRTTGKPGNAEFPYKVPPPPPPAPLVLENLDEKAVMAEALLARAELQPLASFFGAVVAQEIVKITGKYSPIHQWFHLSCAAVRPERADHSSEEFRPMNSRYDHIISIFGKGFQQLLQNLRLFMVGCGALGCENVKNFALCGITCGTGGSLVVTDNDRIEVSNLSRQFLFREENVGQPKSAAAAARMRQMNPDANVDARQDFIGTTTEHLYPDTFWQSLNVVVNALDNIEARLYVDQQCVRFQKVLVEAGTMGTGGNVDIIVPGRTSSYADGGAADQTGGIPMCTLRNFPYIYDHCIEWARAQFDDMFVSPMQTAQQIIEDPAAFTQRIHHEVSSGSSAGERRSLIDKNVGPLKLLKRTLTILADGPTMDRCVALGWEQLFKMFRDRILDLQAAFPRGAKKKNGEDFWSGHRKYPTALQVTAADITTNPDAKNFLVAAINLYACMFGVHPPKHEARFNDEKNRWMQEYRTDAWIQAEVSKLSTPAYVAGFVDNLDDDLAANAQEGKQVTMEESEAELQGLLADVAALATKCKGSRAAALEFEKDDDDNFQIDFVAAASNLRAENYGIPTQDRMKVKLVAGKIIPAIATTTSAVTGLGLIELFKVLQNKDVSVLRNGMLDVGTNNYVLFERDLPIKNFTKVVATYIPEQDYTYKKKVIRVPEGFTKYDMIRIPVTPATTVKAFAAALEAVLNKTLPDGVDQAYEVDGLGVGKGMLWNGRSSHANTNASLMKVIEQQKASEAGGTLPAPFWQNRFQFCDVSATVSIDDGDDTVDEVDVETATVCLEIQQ
As to the kind of experiment: Leishmania donovani Ubiquitin Activating Enzyme (LdE1). It counts as functional. The conditions noted are these: 30 µM.

Assay [3] has as its target T2, Aspartate--tRNA(Asp/Asn) ligase (Mycobacterium tuberculosis (strain ATCC 25618 / H37Rv)) (UniProt P9WFW3). Further: in the data most compounds retested in dose-response had high values.
T2 sequence (whole entry): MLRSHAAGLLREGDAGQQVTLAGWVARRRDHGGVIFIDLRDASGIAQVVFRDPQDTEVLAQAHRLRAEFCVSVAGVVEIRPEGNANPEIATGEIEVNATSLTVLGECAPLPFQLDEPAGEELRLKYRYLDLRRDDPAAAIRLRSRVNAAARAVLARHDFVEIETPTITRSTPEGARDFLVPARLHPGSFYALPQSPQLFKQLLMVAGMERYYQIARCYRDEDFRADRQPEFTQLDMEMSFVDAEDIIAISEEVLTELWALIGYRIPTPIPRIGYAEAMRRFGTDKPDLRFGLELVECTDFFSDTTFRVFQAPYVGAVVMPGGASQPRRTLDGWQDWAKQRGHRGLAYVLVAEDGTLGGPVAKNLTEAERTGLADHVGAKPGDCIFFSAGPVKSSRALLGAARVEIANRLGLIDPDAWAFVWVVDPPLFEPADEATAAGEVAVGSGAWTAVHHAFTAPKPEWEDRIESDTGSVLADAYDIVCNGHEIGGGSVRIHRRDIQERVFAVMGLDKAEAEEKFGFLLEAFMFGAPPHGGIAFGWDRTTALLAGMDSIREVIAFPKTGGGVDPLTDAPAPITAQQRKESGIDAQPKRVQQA
In words: Assay for Asp RNA synthetase-1 from Mycobacterium tuberculosis. It counts as functional. The conditions noted are these: 30 µM.

Assay [4] has as its target AMP-activated protein kinase, AMPK (Homo sapiens) (UniProt P54646+O43741+P54619+Q9UGJ0+Q9Y478+Q13131+Q9UGI9). As to the kind of experiment: AMP-dependent Kinase enzyme assay. An in vitro enzyme assay that detects ADP turnover that is directly proportional to AMPK activity. This uses naive AMPK that is activated during the assay with MK-8722. It counts as functional. The conditions noted are these: 30 µM.

For assay [5], the target named is Sialic acid-binding Ig-like lectin 9 (Homo sapiens) (UniProt Q9Y336). In words: Hs-Siglec9 ALPHAscreen SOP 20170721. The conditions noted are these: 10 µM. Background: Bead proximity is the source of the signal in Alpha formats.
Sialic acid-binding Ig-like lectin 9 (Homo sapiens), sequence (Q9Y336 whole entry): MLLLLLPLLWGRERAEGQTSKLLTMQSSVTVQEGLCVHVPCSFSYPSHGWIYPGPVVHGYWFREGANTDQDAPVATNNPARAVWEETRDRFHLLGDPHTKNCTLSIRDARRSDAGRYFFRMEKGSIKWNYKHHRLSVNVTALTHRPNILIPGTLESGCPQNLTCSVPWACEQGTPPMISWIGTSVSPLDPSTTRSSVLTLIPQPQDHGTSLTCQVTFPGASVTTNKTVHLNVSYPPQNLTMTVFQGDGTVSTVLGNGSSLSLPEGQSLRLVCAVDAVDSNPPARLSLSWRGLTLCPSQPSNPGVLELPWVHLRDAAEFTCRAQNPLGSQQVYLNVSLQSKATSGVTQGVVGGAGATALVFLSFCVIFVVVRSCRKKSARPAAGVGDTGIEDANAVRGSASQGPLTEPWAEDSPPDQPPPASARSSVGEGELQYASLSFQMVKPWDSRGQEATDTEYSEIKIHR
For assay [6], the system named is Trypanosoma cruzi. As to the kind of experiment: Trypanosoma cruzi phosphomannomutase and mannose-1-phosphate guanylyltransferase assay. The class given is functional. The settings on record: 10 µM.
The target of assay [7] is T3, Arginase-2, mitochondrial (Homo sapiens) (UniProt P78540).
T3 sequence (whole entry): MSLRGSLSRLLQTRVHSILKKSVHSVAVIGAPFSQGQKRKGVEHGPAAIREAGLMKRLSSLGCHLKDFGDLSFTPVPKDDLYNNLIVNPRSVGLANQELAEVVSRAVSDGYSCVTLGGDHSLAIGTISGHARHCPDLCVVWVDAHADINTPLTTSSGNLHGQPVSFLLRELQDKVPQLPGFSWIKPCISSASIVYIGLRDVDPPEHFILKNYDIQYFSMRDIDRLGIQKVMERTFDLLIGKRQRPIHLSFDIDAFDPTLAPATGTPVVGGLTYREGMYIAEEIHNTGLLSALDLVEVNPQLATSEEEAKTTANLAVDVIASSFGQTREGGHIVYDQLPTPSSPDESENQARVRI
In words: in vitro enzyme assay to detect the production of urea directly proportional to the activity of Arginase II. Further: in the data most compounds retested in dose-response had high values. The class given is functional. The settings on record: 33.3 µM.

Assay [8] deals with T4, Proteasome subunit beta (Trypanosoma cruzi) (UniProt O96673).
T4 sequence (whole entry): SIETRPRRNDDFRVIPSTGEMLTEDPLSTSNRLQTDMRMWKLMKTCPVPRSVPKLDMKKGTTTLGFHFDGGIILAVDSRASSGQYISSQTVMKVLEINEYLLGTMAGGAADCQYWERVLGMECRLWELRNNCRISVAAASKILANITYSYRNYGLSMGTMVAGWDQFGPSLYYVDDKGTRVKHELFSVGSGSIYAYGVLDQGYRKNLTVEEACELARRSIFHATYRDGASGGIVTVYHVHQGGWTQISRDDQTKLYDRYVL
As to the kind of experiment: Trypanosoma cruzi proteasome chymotrypsin-like activity (TcProtChymo) assay. Further: in the data most compounds retested in dose-response had high values. It counts as functional. The conditions noted are these: 9.37 µM.

Assay [9] is filed under the species Homo sapiens. In words: To identify inhibition of the IFN signalling (Jak-Stat) pathway via expression of an eGFP reporter gene under the control of an IFN-stimulated response element (ISRE) containing MxA promoter. The class given is functional. The conditions noted are these: 30 µM. A general note: A reporter such as luciferase makes a cellular process visible.

Assay [10] concerns the target Shiga toxin 2 (Escherichia coli O157:H7) (UniProt P09385+P09386). As to the kind of experiment: E. coli 0.157:H7 Shiga Toxin SOP - stx2 screening assay. The class given is functional. The settings on record: 30 µM.
Assay [11] addresses T5, Tyrosyl-tRNA synthetase, putative (Trypanosoma cruzi (strain CL Brener)) (UniProt Q4DSP6).
T5 sequence (whole entry): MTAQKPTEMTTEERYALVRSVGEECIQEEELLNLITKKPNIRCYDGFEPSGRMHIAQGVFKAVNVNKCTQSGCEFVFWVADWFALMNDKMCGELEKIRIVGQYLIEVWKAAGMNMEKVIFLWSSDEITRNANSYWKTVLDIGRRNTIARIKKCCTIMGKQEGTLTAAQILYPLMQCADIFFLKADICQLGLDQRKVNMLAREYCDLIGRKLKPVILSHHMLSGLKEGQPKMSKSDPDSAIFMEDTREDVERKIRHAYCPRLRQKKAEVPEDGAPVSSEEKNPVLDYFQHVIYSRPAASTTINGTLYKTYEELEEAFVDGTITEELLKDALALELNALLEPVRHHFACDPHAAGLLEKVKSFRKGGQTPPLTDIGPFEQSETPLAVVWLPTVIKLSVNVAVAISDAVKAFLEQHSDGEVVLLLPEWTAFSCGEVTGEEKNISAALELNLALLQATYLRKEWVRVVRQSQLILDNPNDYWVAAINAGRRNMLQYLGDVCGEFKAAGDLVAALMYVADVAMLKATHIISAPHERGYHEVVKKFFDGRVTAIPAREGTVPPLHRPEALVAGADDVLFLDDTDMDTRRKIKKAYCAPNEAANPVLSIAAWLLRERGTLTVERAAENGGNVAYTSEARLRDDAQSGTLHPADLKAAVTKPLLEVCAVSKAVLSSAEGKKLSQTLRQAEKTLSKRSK
In words: Trypanosoma cruzi tyrosyl tRNA synthetase (TcYRS) _High Tyrosine SOP. Further: in the data most compounds retested in dose-response had high values. It counts as functional. The conditions noted are these: 30 µM.

The target in assay [12] is T5, Tyrosyl-tRNA synthetase, putative (Trypanosoma cruzi (strain CL Brener)). As to the kind of experiment: Trypanosoma cruzi tyrosyl tRNA synthetase (TcYRS) SOP. The class given is functional. The conditions noted are these: 30 µM.
Assay [13] has as its target Chromo domain-containing protein 1 (Saccharomyces cerevisiae (strain ATCC 204508 / S288c) (Baker's yeast)) (UniProt P32657). In words: ScCHD-1 Enzyme Inhibition Assay. Further: in the data most compounds retested in dose-response had high values. The class given is functional. The settings on record: 30 µM.

For some assays here: Entries with a potency or affinity are not part of this list.

Chromo domain-containing protein 1 (Saccharomyces cerevisiae (strain ATCC 204508 / S288c) (Baker's yeast)), sequence (P32657 whole entry, the tested form may be a part): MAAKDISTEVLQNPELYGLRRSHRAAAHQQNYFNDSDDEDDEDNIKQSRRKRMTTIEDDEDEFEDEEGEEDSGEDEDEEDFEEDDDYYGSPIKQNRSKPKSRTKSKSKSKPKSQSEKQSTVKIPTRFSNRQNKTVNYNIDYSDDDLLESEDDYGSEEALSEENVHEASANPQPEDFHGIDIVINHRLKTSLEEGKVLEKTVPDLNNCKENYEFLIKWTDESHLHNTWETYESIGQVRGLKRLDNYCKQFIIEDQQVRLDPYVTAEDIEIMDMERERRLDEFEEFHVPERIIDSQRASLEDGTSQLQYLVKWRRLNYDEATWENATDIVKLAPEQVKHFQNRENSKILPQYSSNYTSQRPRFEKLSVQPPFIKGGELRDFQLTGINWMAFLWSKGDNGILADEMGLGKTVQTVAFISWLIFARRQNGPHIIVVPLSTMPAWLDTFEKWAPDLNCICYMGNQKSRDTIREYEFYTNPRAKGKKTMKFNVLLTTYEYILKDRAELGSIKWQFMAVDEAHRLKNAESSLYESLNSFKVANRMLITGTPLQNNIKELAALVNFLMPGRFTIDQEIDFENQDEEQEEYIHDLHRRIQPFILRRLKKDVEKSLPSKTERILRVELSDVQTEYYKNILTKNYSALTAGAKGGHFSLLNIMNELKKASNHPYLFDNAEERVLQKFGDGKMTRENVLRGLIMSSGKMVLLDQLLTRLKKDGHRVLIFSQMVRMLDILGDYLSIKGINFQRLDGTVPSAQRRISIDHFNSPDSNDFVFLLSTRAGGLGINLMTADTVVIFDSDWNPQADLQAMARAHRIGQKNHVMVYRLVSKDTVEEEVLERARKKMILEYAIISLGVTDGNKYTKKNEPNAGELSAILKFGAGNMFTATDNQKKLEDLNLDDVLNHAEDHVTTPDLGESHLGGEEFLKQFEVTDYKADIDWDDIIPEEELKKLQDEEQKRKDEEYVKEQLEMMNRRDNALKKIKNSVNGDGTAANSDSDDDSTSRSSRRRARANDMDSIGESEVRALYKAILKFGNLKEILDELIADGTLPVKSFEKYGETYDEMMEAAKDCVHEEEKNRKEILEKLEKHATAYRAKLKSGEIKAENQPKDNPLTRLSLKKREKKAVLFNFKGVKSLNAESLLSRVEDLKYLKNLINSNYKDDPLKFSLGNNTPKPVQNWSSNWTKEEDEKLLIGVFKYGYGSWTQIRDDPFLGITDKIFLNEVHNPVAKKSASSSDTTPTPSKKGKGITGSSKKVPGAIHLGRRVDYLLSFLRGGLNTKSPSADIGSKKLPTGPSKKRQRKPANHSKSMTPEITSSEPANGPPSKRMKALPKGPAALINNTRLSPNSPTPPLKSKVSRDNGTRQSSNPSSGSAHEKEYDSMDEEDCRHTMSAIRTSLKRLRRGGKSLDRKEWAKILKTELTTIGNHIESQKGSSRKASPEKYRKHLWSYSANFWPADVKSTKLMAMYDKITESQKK
Protein translocase subunit SecA (Escherichia coli (strain K12)), sequence (P10408 whole entry): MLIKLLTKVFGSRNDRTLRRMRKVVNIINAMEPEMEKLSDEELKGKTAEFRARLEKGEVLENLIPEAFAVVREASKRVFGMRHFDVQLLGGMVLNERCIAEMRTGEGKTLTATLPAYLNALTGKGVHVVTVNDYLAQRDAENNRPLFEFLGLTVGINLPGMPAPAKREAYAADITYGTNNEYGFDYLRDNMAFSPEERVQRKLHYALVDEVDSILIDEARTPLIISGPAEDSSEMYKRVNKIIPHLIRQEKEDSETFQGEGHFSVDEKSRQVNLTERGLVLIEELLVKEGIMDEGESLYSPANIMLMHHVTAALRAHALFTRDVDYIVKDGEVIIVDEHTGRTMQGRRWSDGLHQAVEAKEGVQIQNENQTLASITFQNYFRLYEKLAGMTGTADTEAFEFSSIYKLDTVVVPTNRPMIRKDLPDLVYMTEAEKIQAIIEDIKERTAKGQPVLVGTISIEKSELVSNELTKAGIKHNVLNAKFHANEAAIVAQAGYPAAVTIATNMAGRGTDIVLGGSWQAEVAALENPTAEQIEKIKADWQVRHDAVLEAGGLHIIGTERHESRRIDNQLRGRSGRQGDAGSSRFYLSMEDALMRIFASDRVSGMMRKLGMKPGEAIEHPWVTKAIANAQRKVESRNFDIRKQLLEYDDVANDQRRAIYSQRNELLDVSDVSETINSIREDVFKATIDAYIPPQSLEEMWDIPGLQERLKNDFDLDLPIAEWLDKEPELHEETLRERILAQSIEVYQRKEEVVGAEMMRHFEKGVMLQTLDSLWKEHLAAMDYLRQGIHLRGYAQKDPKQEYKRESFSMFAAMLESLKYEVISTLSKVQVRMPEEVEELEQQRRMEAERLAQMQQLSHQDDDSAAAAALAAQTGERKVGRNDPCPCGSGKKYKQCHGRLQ

On to `Cc1n[nH]c2c1C(c1ccc(O)c(Cl)c1)SCC(=O)N2` (stereo not given), for which the Percent Effect in assay [1] was -3.6%; in [2], 4%; in assay [3], -0.755%; in assay [4], 21.6%; in assay [5], 4.97%; in [6] it was -3.73%. For the same compound, the Percent Effect in assay [7] is -6.16%; in assay [8], 5.18%; in [9], 10.7%; in assay [10] it was -29.6%; in [11], 9.52%; in assay [12], 15.4%. Besides, in assay [13], the Percent Effect is -4.99%.
With `CCS(=O)(=O)NC[C@]12COC[C@H]1CN(Cc1cc(C)on1)C2`, the Percent Effect in assay [1] is -3.29%; in assay [2] it was 0%; in assay [3], -3.83%; in assay [4], 4.08%; in assay [5], 3.76%; in assay [6], -0.684%. Also, the Percent Effect in assay [7] was 4.14%; in assay [8] it was 20.9%; in assay [9] it was -25%; in [10], 1.54%; in assay [11] it was 5.41%; in [12], 12.8%. The Percent Effect in assay [13] was -1.96%.
With `O=C1CSC(c2cccs2)c2cnn(C3CCCC3)c2N1` (stereo not given), the Percent Effect is -5.94% in assay [1]; -12% in assay [2]; 7.29% in assay [3]; 3.55% in assay [4]; 10.9% in assay [5]; 3.73% in assay [6]. Further, the Percent Effect in [7] was -35.7%; in assay [8], 8.5%; in [9], 24%; in assay [10], 28.5%; in assay [11], 4.23%; in assay [12], 20.5%. Further, the Percent Effect in assay [13] was 66.9%.
For the compound `CNC(=O)[C@@]12CCCN(c3ncccn3)[C@@H]1CN(C)C2`, the Percent Effect is -7.94% in assay [1]; 5.2% in assay [2]; -0.539% in [3]; 20.5% in assay [4]; -6.43% in assay [5]; -6.21% in assay [6]. Besides, the Percent Effect in [7] is 4.52%; in assay [8], 9.4%; in assay [9], 14.9%; in [10] it was -9.88%; in [11], -4.23%; in assay [12], -1.28%. Further, the Percent Effect in [13] is -2.69%.
For the compound `O=C(C1CCC1)N1CCC2(CC1)OCCO2`, the Percent Effect was -3.54% in [1]; -2.63% in assay [2]; -4.73% in assay [3]; 2.75% in [4]; 1.15% in [5]; -1.85% in assay [6]. Further, the Percent Effect is 7.1% in assay [7]; 6.04% in assay [8]; 5.13% in assay [9]; -1.29% in assay [10]; 0% in assay [11]; 5.2% in assay [12]. Besides, the Percent Effect in assay [13] was -0.64%.

The record behind these values is ChEMBL document CHEMBL3988442, “University of Dundee, Small-Polar-MMV Screening Library” (2021).
